Experiment [1] is described as follows: antimalarial activity against Dd2 strain (AID 2302;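 active means growth inhibition above 50% at the single 2 µM test dose, taken to imply half-maximal potency below 2 µM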;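 further: 0% = DMSO untreated growth and 100% = chloroquine plus artemisinin killed control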). The following applies: P. falciparum Dd2 in RBCs, LDH growth readout, 72 h; at 2 µM; active compounds read high.
Experiment [2] is described as follows: human hepatoma cell viability loss – ATP luminescence, cytotoxicity control for P. falciparum antimalarial project, primary screen (AID 2303;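 active means inhibition above 50%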;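 further: 0% = DMSO wells and 100% = digitonin-killed cells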). The following applies: HepG2 viability, 24-48 h, at 10 µM, active compounds read high.
The target in experiment [3] is L-lactate dehydrogenase (Plasmodium falciparum (isolate CDC / Honduras)) (UniProt Q27743). Kind of experiment: PfLDH activity inhibition – cell lysate, 3D7 strain, counter-screen for P. falciparum growth inhibition project (AID 2304).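 Further: 0% = vehicle and 100% = reference inhibitor.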 Particulars: P. falciparum 3D7 crude extract, LDH APAD/NBT absorbance; at 2 µM; active compounds read high.
Experiment [4] is described as follows: inhibition of 3D7 malaria parasite growth – strain 3D7 (AID 2306).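 Further: 0% = DMSO wells and 100% = chloroquine plus artemisinin control wells.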 The following applies: P. falciparum 3D7 erythrocytic growth, LDH absorbance, 72 h; at 2 µM; active compounds read high.
Experiment [5] has as its target Calcium-dependent protein kinase 1 (Plasmodium falciparum (isolate 3D7)) (UniProt P62344). Kind of experiment: PfCDPK1 kinase inhibitors, biochemical, TCAMS library (AID 1159585; cut-off not given, nearly all actives have IC50 up to about 0.98 µM;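 further: inhibitors leave more ATP so luminescence rises with inhibition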). The following applies: recombinant PfCDPK1, Kinase-Glo ATP depletion luminescence.
Experiment [6] has as its target Plasmodium falciparum protein kinase 6 (PK6, PF3D7_1337100) (UniProt Q8IDW1). Nature of the experiment: PfPK6 kinase inhibitors, biochemical, TCAMS library (AID 1159586). Particulars: recombinant PfPK6, Kinase-Glo ATP depletion luminescence.
The target in experiment [7] is Protein kinase 7 (PK7), Plasmodium falciparum 3D7 (PF3D7_0213400) (UniProt Q7YTF7). Kind of experiment: inhibition of Plasmodium PK7 catalytic activity – biochemical, TCAMS antimalarial set, Kinase-Glo luminescence (AID 1159587). Particulars: recombinant PfPK7, Kinase-Glo ATP depletion luminescence. (Kinase-Glo measures the ATP left after a reaction by luminescence.)

For experiment [8], the target named is Calcium-dependent protein kinase 4 (Plasmodium falciparum (isolate 3D7)) (UniProt Q8IBS5). Nature of the experiment: PfCDPK4 kinase inhibitors, biochemical, TCAMS library (AID 1159588; cut-off not given, nearly all actives have IC50 up to about 0.91 µM). The following applies: recombinant PfCDPK4, Kinase-Glo ATP depletion luminescence.

Values without a mark were called inactive. For some of these results: Results with a measured potency or affinity are listed apart. The source made the active and inactive calls. Unless noted, how the calls were made is not given here.

For 20 molecules, growth inhibition, inhibition and outcome results are on record in PubChem BioAssay.

L-lactate dehydrogenase (Plasmodium falciparum (isolate CDC / Honduras)), sequence (Q27743 whole entry, looked up): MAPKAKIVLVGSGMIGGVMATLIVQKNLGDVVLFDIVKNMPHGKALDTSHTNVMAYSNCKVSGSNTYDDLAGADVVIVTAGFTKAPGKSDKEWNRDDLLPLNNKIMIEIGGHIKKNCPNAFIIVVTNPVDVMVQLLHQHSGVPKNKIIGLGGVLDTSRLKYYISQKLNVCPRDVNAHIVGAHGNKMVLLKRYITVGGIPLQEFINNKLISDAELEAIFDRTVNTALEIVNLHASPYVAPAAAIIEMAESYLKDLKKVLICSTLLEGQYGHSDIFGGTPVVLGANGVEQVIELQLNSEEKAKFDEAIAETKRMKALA
Plasmodium falciparum protein kinase 6 (PK6, PF3D7_1337100), sequence (Q8IDW1 1-305): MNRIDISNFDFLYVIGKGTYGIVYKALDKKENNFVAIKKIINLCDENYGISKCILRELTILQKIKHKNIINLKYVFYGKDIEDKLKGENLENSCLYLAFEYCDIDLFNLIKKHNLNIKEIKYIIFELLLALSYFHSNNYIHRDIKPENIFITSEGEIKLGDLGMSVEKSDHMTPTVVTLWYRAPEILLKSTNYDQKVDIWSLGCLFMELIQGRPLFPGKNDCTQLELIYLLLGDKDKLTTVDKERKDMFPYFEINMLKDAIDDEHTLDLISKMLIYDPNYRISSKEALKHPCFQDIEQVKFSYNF
Calcium-dependent protein kinase 1 (Plasmodium falciparum (isolate 3D7)), sequence (P62344 whole entry, looked up): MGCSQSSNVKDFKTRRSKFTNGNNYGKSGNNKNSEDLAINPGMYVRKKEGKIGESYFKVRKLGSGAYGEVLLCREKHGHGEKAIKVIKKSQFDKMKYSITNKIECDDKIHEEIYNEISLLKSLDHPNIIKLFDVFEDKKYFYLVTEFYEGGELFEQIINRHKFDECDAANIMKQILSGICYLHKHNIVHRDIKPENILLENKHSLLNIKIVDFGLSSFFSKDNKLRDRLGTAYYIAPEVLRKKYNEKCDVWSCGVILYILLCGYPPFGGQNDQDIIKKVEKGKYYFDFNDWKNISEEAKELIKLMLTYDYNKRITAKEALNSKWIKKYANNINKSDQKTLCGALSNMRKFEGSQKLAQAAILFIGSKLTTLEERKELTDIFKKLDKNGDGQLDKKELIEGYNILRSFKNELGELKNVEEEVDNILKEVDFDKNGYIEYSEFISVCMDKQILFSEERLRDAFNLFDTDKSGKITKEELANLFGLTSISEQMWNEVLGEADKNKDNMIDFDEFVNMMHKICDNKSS
Protein kinase 7 (PK7), Plasmodium falciparum 3D7 (PF3D7_0213400), sequence (Q7YTF7 1-343): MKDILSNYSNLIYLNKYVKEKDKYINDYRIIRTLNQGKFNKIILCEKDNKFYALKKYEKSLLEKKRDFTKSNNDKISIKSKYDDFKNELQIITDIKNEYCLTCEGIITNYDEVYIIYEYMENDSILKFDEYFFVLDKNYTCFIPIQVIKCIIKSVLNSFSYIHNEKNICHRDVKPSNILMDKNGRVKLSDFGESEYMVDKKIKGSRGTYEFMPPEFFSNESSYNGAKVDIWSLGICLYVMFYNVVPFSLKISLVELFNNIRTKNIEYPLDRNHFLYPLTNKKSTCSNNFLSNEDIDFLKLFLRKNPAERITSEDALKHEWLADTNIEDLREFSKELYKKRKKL
Calcium-dependent protein kinase 4 (Plasmodium falciparum (isolate 3D7)), sequence (Q8IBS5 whole entry, looked up): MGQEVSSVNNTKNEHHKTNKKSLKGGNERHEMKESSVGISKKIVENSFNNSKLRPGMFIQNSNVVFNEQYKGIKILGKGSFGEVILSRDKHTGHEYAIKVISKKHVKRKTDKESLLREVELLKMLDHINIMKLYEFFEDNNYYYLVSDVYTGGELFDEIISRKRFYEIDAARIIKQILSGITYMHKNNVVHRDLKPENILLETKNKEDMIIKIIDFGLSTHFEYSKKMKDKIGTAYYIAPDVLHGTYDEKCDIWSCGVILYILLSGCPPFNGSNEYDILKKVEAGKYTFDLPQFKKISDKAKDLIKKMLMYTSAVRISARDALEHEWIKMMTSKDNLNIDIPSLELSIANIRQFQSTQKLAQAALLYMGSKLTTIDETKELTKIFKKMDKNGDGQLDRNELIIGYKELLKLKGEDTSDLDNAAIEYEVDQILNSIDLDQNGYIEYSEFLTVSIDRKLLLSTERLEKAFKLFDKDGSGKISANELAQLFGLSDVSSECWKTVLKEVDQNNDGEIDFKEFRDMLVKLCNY

One may read the inhibition as the drop in the measured response relative to a control, in per cent. `CCN1CCC(NCc2ccc(-c3ccc(Cl)cc3)cc2)CC1`: the growth inhibition was 33% in experiment [1] and 100% (active) in experiment [4]. The inhibition is 25% in experiment [2] and -2% in experiment [3]. The result in experiment [5], in experiment [6], in experiment [7] and in experiment [8] was inactive.

Consider `COc1ccc2nc3cc(Cl)ccc3c(NCCCCN)c2c1`, for which the growth inhibition is 62% (active) in experiment [1] and 101% (active) in experiment [4]. Also, the results for the inhibition in experiment [2] and in experiment [3] were 52% (active) and 7%, respectively. The outcome in experiment [5], in experiment [6], in experiment [7] and in experiment [8] was inactive.

In the case of `Clc1ccc2c(NCCCCCCCCNc3ccnc4cc(Cl)ccc34)ccnc2c1`, the figures for the growth inhibition in experiment [1] and in experiment [4] were 96% (active) and 99% (active), respectively. Moreover, the inhibition in experiment [2] is 2%; in experiment [3], 4%. The result in experiment [5], in experiment [6], in experiment [7] and in experiment [8] was inactive.

Take `CC(C)(C)c1ccc(-c2cc(C(=O)N[C@@H](CO)C(=O)O)on2)cc1` (tested in a mixture with another compound): the results for the growth inhibition in experiment [1] and in experiment [4] were -2% and 87% (active), respectively. The inhibition in experiment [2] is 1%; in experiment [3], -1%. In addition, the result in experiment [5], in experiment [6], in experiment [7] and in experiment [8] was inactive.

Regarding `CCCCCCN1CCC(NCc2ccc(C(F)(F)F)cc2)CC1`, the figures for the growth inhibition in experiment [1] and in experiment [4] were 47% and 100% (active), respectively. The results for the inhibition in experiment [2] and in experiment [3] were 11% and -2%, respectively. Besides, the result in experiment [5], in experiment [6], in experiment [7] and in experiment [8] was inactive.

Consider `COc1ccc2nccc(N(C)CC3(O)CCC(NCc4cc5c(cn4)OCCO5)CC3)c2n1` (stereo not given), for which the growth inhibition in experiment [1] is 14%; in experiment [4], 99% (active). Also, the inhibition in experiment [2] is 1%; in experiment [3] it was -2%. The result in experiment [5], in experiment [6], in experiment [7] and in experiment [8] was inactive.

On to `OC1(c2ccccc2)c2cc(Cl)ccc2OC1c1nc2c(Cl)ccc(Cl)c2o1` (stereo not given), for which the growth inhibition was 89% (active) in experiment [1] and 98% (active) in experiment [4]. Also, the values for the inhibition in experiment [2] and in experiment [3] were 7% and -6%, respectively. The outcome in experiment [5], in experiment [6], in experiment [7] and in experiment [8] was inactive.

In the case of `COc1ccc2nccc(N3CCC(CCNCc4ccc5c(n4)NC(=O)CO5)CC3)c2c1`, the growth inhibition was 50% (active) in experiment [1] and 101% (active) in experiment [4]. The inhibition in experiment [2] was 22%; in experiment [3], -1%. Also, the outcome in experiment [5], in experiment [6], in experiment [7] and in experiment [8] was inactive.

Regarding `Cc1cccc2[nH]c(-c3cccc(-c4cccc(NC(=O)CN5CCN(C)CC5)c4)c3)nc12`, the growth inhibition in experiment [1] is 99% (active); in experiment [4], 101% (active). Besides, the results for the inhibition in experiment [2] and in experiment [3] were 76% (active) and -1%, respectively. In addition, the result in experiment [5], in experiment [6], in experiment [7] and in experiment [8] was inactive.

Regarding `O=S(=O)(c1c(Cl)cc(Cl)cc1Cl)N1CCCCC(c2ccc(C(F)(F)F)cc2)=N1`, the growth inhibition in experiment [1] is 99% (active); in experiment [4], 98% (active). Moreover, the figures for the inhibition in experiment [2] and in experiment [3] were 6% and -5%, respectively. The outcome in experiment [5], in experiment [6], in experiment [7] and in experiment [8] was inactive.

Take `COc1ccccc1CCNc1nc(C)cc(NCCC(=O)Nc2ccccc2)n1`: the growth inhibition in experiment [1] is 24%; in experiment [4], 101% (active). Moreover, the inhibition in experiment [2] was 7%; in experiment [3], 0%. In addition, the outcome in experiment [5], in experiment [6], in experiment [7] and in experiment [8] was inactive.

Consider `COc1cc(NC(=O)c2cc([N+](=O)[O-])ccc2NC(=O)CNC2CCCC(C)C2C)cc(OC)c1` (stereo not given), for which the growth inhibition in experiment [1] is 80% (active); in experiment [4], 97% (active). Moreover, the inhibition in experiment [2] is 21%; in experiment [3] it was 4%. Also, the result in experiment [5], in experiment [6], in experiment [7] and in experiment [8] was inactive.

As to `Cc1ccccc1Oc1nc2ccccc2nc1SCC(=O)NC(C)C`, the growth inhibition in experiment [1] is 55% (active); in experiment [4] it was 97% (active). Also, the inhibition in experiment [2] was -14%; in experiment [3], -1%. Also, the result in experiment [5], in experiment [6], in experiment [7] and in experiment [8] was inactive.

With `COc1cc2nc(N3CCC(CNC(=O)c4ccc(-c5ccc(-c6noc(C)n6)cc5C)cc4)CC3)nc(N)c2cc1OC`, the growth inhibition in experiment [1] was 99% (active); in experiment [4], 100% (active). Also, the inhibition was 99% (active) in experiment [2] and -4% in experiment [3]. Moreover, the result in experiment [5], in experiment [6], in experiment [7] and in experiment [8] was inactive.

As to `CNC(=O)c1ccccc1Nc1nc(Nc2cccnc2)ncc1C`, the growth inhibition is 90% (active) in experiment [1] and 93% (active) in experiment [4]. The inhibition is 17% in experiment [2] and 1% in experiment [3]. Moreover, the result in experiment [5], in experiment [6], in experiment [7] and in experiment [8] was inactive.

As for `O=C(/C=C/c1ccc(Cl)cc1)Nc1ccc2nc(CN3CCCC3)ccc2c1`, the figures for the growth inhibition in experiment [1] and in experiment [4] were 30% and 85% (active), respectively. The inhibition was 47% in experiment [2] and -2% in experiment [3]. The outcome in experiment [5], in experiment [6], in experiment [7] and in experiment [8] was inactive.

Regarding `CN(C)c1cccc2c(S(=O)(=O)Nc3cccc(CCN4CCC(N5CCCCC5)CC4)c3)cccc12`, the growth inhibition in experiment [1] is 54% (active); in experiment [4] it was 98% (active). Also, the figures for the inhibition in experiment [2] and in experiment [3] were 41% and -2%, respectively. Moreover, the result in experiment [5], in experiment [6], in experiment [7] and in experiment [8] was inactive.

For the molecule `Cc1cccc2[nH]c(-c3cccc(-c4ccc(C(=O)NCc5ccccc5S(C)(=O)=O)cc4)c3)nc12`, the growth inhibition was 27% in experiment [1] and 100% (active) in experiment [4]. The inhibition in experiment [2] was 17%; in experiment [3], 1%. In addition, the outcome in experiment [5], in experiment [6], in experiment [7] and in experiment [8] was inactive.

In the case of `CCOc1cc(C(=O)Nc2ccc3nc(N4CCCCC4)cc(C)c3c2)cc(OCC)c1OCC`, the figures for the growth inhibition in experiment [1] and in experiment [4] were 2% and 100% (active), respectively. Besides, the inhibition in experiment [2] was 26%; in experiment [3] it was -6%. Moreover, the outcome in experiment [5], in experiment [6], in experiment [7] and in experiment [8] was inactive.

With `O=C(Nc1ccsc1)Nc1cccc(-c2cccc(-c3nc4ccccc4[nH]3)c2)c1`, the growth inhibition in experiment [1] was 55% (active); in experiment [4], 101% (active). Further, the inhibition in experiment [2] was 61% (active); in experiment [3] it was -7%. The result in experiment [5], in experiment [6], in experiment [7] and in experiment [8] was inactive.
